From PubChem
MITF primary: blocks human microphthalmia-associated transcription factor; inhibition, % at 2.6 µM; O75030; 650,000 compounds, 0.91% hits; AlphaScreen MITF homodimerization, bead proximity signal; AID 1259374; in the data active = inhibition above about 50%;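 also: 0% = vehicle wells with protein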
GPR151 activ: activates the human receptor GPR151; activation, % at 11.2 µM; 650,000 compounds, 1% hits; AID 1508602; Q8TDV0; PathHunter beta-arrestin GPR151 cells, luminescence; in the data active = activation above about 4.9%;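 also: 0% = median of compound wells and 100% = cells with positive control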
Target sequence (Q8TDV0 whole entry, looked up): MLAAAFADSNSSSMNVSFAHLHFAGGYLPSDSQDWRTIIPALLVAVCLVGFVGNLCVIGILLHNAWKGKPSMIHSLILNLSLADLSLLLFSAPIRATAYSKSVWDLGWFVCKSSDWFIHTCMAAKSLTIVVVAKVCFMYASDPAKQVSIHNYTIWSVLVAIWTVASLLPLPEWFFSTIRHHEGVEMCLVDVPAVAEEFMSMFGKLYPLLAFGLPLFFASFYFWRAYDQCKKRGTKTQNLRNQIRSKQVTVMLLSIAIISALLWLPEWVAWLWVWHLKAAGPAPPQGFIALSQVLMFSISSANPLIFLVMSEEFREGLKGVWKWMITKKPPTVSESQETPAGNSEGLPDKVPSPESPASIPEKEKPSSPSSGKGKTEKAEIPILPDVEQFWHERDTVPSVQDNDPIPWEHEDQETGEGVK
FBW7 activator: human FBW7 E3 ligase activation, primary screen; normalized activity (activation), % at 26.1 µM; AlphaScreen FBW7–phospho-cyclin E peptide binding, activator screen; 650,000 compounds, 0.13% hits; Q969H0; in the data active = normalized activity above about 1.9%;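 also: purified mutant Fbw7 with reduced substrate affinity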
TEAD-YAP block: TEAD-YAP interaction inhibition; HEK-TIYL cells, TEAD-Gal4/YAP UAS-luciferase luminescence; inhibition, % at 9.12 µM; 640,000 compounds, 1.4% hits; in the data active = inhibition above about 32%;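 also: 0% = median of test compound wells and 100% = reference inhibitor wells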
GPR151 confirm: human GPR151 activation, confirmation screen; shares compounds with GPR151 activ; activation, % at 11.2 µM; GPR151 PathHunter beta-arrestin cells, luminescence, 90 min; % of EA-reagent control over plate median; 6,700 tested, under 10 active; AID 1508609;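 active = mean percent activation across replicates above the confirmation screen cutoff of 4.91%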
GPR119 counter: counter-screen for GPR151 activators: effect on human GPR119 | activation, % at 11.2 µM | shares compounds with GPR151 activ | GPR119 PathHunter beta-arrestin cells, luminescence, 90 min; 0 = compound-well median, 100 = enzyme-acceptor control | 6,700 compounds, 0.3% hits;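 active = mean percent activation in the counterscreen above 29.09%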;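 also: counterscreen on off-target GPR119 to flag nonselective hits from the GPR151 activator screen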
* marks the source's active call; other numbers are inactive results; / = no result shown. In the library only some 3.5% were active in any assay of this set; here they are far more common.

SMILES	MITF primary	GPR151 activ	FBW7 activator	TEAD-YAP block	GPR151 confirm	GPR119 counter
c1cc2c(cc1Nc1nc(N3CCOCC3)nc(N3CCOCC3)n1)OCO2	3	-1	0	4	/	/
N#Cc1ccc(Nc2nccc(-c3cncc(N4CCOCC4)c3)n2)cc1	2	4	0	3	/	/
COc1ccc(/C=N/NC(=O)c2ccccn2)cc1Cl	1	-1	0	-25	/	/
CC(C)CCOc1ccc(/C=N/n2cnnc2)cc1	-1	0	0	1	/	/
Cc1ccc(CSc2nc3[nH]ncc3c(=O)n2-c2cccc(C)c2)cc1	4	9.0*	0	-10	0	10
O=C(Nc1ccc2ccccc2c1)c1ccc(Cl)cc1	3	5.2*	0	-49	0	-8
CCCNS(=O)(=O)c1ccc(F)c(C(=O)Nc2cc(Cl)ccc2OC)c1	8	5.8*	1	-10	-1	-2
Cc1ccc(N2CC(C(=O)Nc3ccccc3C(N)=O)CC2=O)cc1 (configuration not stated)	15	-1	0	3	/	/
CCOc1ccc(C(=O)NC(=S)Nc2ccccc2C(=O)OC)cc1[N+](=O)[O-]	-6	2	0	0	/	/
COCCNC(=O)c1ccc(OC)cc1	-1	4.9*	1	-2	2	1
COc1ccc(CN[C@H]2C[C@H]3C(=O)N[C@H](CC(C)C)C(=O)N3C2)cc1	6	5.1*	0	-5	0	10
COCCCNc1nc(CN2CCCCC2c2cccnc2)nc2ccc(C)cc12 (configuration not stated)	18	0	0	8	/	/
CC1CN(C(=O)c2cc(C(C)C)n(-c3nc4ccccc4s3)n2)CC(C)O1 (configuration not stated)	5	5.7*	0	8	1	-9
Fc1cccc(-c2nc3ccccc3[nH]2)c1	1	-5	0	-43	/	/
CN(C)S(=O)(=O)c1ccc(S(=O)(=O)N2CCCC(c3ccccc3)C2)cc1 (configuration not stated)	-13	-1	0	-5	/	/
O=C1N(C2Cc3ccccc3C2)C[C@@H]2C[C@@H](c3ccccc3F)N3CCC[C@@]123	-1	15*	0	3	0	-5
NS(=O)(=O)c1ccc(NC(=S)NCCN2CCCCC2)cc1	7	6.3*	0	1	-1	1
COc1ccccc1CN[C@H]1C[C@H]2C(=O)N[C@@H](CO)C(=O)N2C1	11	5.2*	1	2	1	15
Cn1nccc1Nc1nc(C(=O)Nc2ccccc2)cs1	9	5.6*	0	-14	0	-7
Cc1nnc(SCC(=O)Nc2nc(-c3ccc(Cl)cc3)ns2)s1	0	5.2*	0	-9	-1	-6
COc1cccc(OC/C(O)=C(\C#N)c2nc3ccccc3[nH]2)c1	0	5.2*	0	-1	0	1
CCOC(=O)c1sc2nc(SCc3cccc(Cl)c3)n(Cc3ccccc3OC)c(=O)c2c1C	-3	0	0	-5	/	/
Cc1ccccc1OCC(=O)NNC(=O)C1c2ccccc2Oc2ccccc21	7	6.0*	0	7	-1	-2
O=C(Cn1cc(C(=O)c2ccccc2)c(=O)c2ccccc21)Nc1ccc2c(c1)OCCO2	-5	6.6*	0	7	0	6
O=C(COc1ccccc1Cl)Nc1ccc(N2CCN(C(=O)c3ccco3)CC2)cc1	2	9.9*	0	13	0	7
SMILES	MITF primary	GPR151 activ	FBW7 activator	TEAD-YAP block	GPR151 confirm	GPR119 counter
C=CCC(=O)N1CCCC(C(=O)Nc2cccc(-c3ccc(F)cc3)c2)C1 (configuration not stated)	4	1	0	6	/	/
CCCn1c(-c2nc(OC)cc(OC)n2)n[nH]c1=S	-11	7.0*	0	1	-1	-6
O=C(COc1ccccc1)Nc1nnc(-c2ccccc2)o1	13	6.0*	0	-5	-1	-3
COC(=O)c1c(OC(C)C)cc(=O)n2c1CCN(Cc1cccc(OC)c1OC)CC2	-15	0	0	1	/	/
COc1cccc(C2C3CN(C(C)C)CC=C3C(C#N)=C(N)C2(C#N)C#N)c1 (configuration not stated)	-3	-1	0	-7	/	/
NC(=O)C1(N2CCCCC2)CCN(S(=O)(=O)c2cc(Br)cnc2N)CC1	-4	-1	0	5	/	/
Cc1cccc2sc(N(Cc3ccccn3)C(=O)CCOc3ccccc3)nc12	-6	5.8*	0	-14	0	3
COc1ccc(O)c(C2NC(C)(C(=O)O)C3C(=O)N(c4ccccc4OC)C(=O)C23)c1 (configuration not stated)	0	5.1*	0	-7	1	4
CC(C)CC(C(=O)N1CCCCCC1)N1Cc2ccccc2C1=O (configuration not stated)	0	0	0	4	/	/
CCc1cccc(NC(=O)C2CCCC2)c1	7	10*	0	-17	0	-11
O=C(Nc1ccc(S(=O)(=O)N2CCCCCC2)cc1)C(Cl)(Cl)Cl	6	6.7*	0	0	0	-7
c1ccc(CN2CCC(c3ccncc3)CC2)nc1	9	0	0	3	/	/
O=C(NC1CCCC1)C(c1ccncc1)N(C(=O)NCc1cccs1)c1ccncc1 (configuration not stated)	-11	10*	0	-12	0	2
C=CCN(c1ccc(C(=O)Nc2ccc(Cl)cc2)cc1)S(C)(=O)=O	10	9.2*	0	11	3	16
CCN(c1ccccc1)S(=O)(=O)c1cc(C(=O)Nc2ccc(Br)cc2)ccc1F	6	0	0	4	/	/
OCCN1CCN(Cc2cccc(Oc3ccc(Cl)cc3)c2)CC1	-10	0	0	8	/	/
CCC(=O)Oc1ccc2c(-c3cc4ccccc4oc3=O)cc(=O)oc2c1	-10	5.4*	0	-7	0	10
CC1=C(C(=O)N2CCOc3ccc(C(O)C4CCCCC4)cc3C2)OCCO1 (configuration not stated)	6	0	0	-2	/	/
CC(=O)Nc1nnc(SCC(=O)Nc2cccc(Cl)c2C)s1	-1	8.7*	0	9	-1	-10
